From the supplement of paper PMC7156485
± gives the standard deviation of the averaged measurements.

Experiments:
Settings in all cases: concentration: 10 µM; 24 h
[1] = tested on: HCC1569; test: cell number relative to DMSO (% of DMSO); higher = more cells (less growth inhibition / toxicity)
Summary of the method: (§1)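 Cell number or H1.0 nuclear intensity appears as percent of the plate control, based on the median of replicates. Measurements came from HCC1569 and TDF cells exposed in triplicate to compounds at 10 µM for 24 h at 37 °C, then imaged in six fields per well at ×10. Positional effects were smoothed out of HCC1569 values.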

[2] = tested on: TDF; test: as above
Summary of the method: as §1

[3] = tested on: TDF; test: H1.0 immunofluorescence intensity relative to DMSO (% of DMSO); higher = stronger H1.0 induction, active = 120 or more
Summary of the method: as §1

[4] = tested on: HCC1569; test: H1.0 immunofluorescence intensity relative to DMSO (% of DMSO); higher = stronger H1.0 induction, active = 140 or more
Summary of the method: as §1
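Throughout, for H1.0 immunofluorescence intensity relative to DMSO: TDF is a line of transformed human dermal fibroblasts of mesenchymal origin.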
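Throughout, for cell number relative to DMSO: TDF denotes transformed human dermal fibroblasts of mesenchymal origin.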

| SMILES | cell number [1] | cell number [2] | H1.0 immunofluorescence intensity [3] | H1.0 immunofluorescence intensity [4] |
| --- | --- | --- | --- | --- |
| CN1C(C(=O)Nc2ccccn2)=C(O)c2ccccc2S1(=O)=O [Piroxicam] | 102 ± 2.1 | 107 ± 3.5 | 96.9 (inactive) | 98.2 (inactive) |
| CCCCCCCCCCCC=CC(C)(C)C=CCCCC(=O)O [7,7-Dimethyleicosadienoic acid] | 105 ± 6.3 | 99.5 ± 3.4 | 99 (inactive) | 95.5 (inactive) |
| COC(=O)C1C(O)CCC2CN3CCc4c([nH]c5ccccc45)C3CC21.Cl (stereo not given) [Rauwolscine hydrochloride] | 99.9 | 117 | 87 (inactive) | 103 (inactive) |
| O=c1cc(-c2ccc(O)cc2)oc2cc(O)cc(O)c12 [Apigenin] | 93.5 ± 3 | 104 ± 3.7 | 89.2 (inactive) | 99.9 (inactive) |
| CC[N+](C)(C)Cc1ccccc1Br.Cc1ccc(S(=O)(=O)[O-])cc1 [Bretylium tosylate] | 83.4 | 80.2 | 105 (inactive) | 103 (inactive) |
| CC(C=CC1=C(C)CCCC1(C)C)=CC=CC(C)=CC(=O)Nc1ccc(O)cc1 [Retinoic acid p-hydroxyanilide] | 42.9 | 85.3 | 100 (inactive) | 185 (active) |
| NC1CCN(c2nc3c(cc2F)c(=O)c(C(=O)O)cn3-c2ccc(F)cc2F)C1 (stereo not given) [Tosufloxacin] | 106 | 102 | 105 (inactive) | 104 (inactive) |
| CCC=CCC=CCC=CCC=CCC=CCCCCCC(=O)O [Docosapentaenoic acid] | 100.4 ± 0.68 | 97.7 ± 1.7 | 101 (inactive) | 103 (inactive) |
| CC[n+]1c(C=CN(C)c2ccccc2)n(-c2ccccc2)c2ccc(-c3nc4ccccc4s3)cc21.[I-] [Akt Inhibitor IV] | 38.7 | 21.3 | 148 (active) | 66.5 (inactive) |
| CCCCCCCCCCCCCCCCOCC(COP(=O)([O-])OCC[N+](C)(C)C)OC (stereo not given) [1-Hexadecyl-2-methylglycero-3 PC] | 101 | 95.4 | 104 (inactive) | 102 (inactive) |
| Cc1c(-c2cnccn2)ssc1=S [Oltipraz] | 105 | 101 | 97.9 (inactive) | 114 (inactive) |
| CCCCCC=CCC=CCC=CCC=CCCCC(=O)O [Arachidonic acid] | 104 ± 6.4 | 93.9 ± 1.1 | 101 (inactive) | 105 (inactive) |
| Cn1cc(C=C2C(=O)Nc3ccc(S(N)(=O)=O)cc32)c2ccccc21 [Syk Inhibitor] | 84.1 | 95.3 | 82.7 (inactive) | 132 (inactive) |
| O=C(c1cc2cc(O)ccc2[nH]1)c1cc2cc(O)ccc2[nH]1 [Flt-3 Inhibitor II] | 67.1 | 73 | 99.9 (inactive) | 195 (active) |
| COC(=O)c1ccccc1O [Methyl salicylate] | 100 | 104 | 92.2 (inactive) | 113 (inactive) |
| CC1(C)CC1C(=O)NC(=CCCCCSCC(N)C(=O)O)C(=O)O (stereo not given) [Cilastatin] | 100 | 94 | 101 (inactive) | 119 (inactive) |
| N#Cc1ccc(N2N=C3c4ccc(C(=O)O)cc4CCC3C2C2CCCC2)cc1Cl (stereo not given) | 101 | 110 | 85.4 (inactive) | 101 (inactive) |
| CC(C)NCC(O)COc1ccc(CC(N)=O)cc1 (stereo not given) [Atenolol] | 99.9 | 102 | 94.7 (inactive) | 113 (inactive) |
| CC(C(=O)O)c1ccc(CC2CCCC2=O)cc1 (stereo not given) [loxoprofen] | 103 | 95.9 | 88.6 (inactive) | 92.6 (inactive) |
| COc1ccc(CC(=O)NC(N=C(NC#N)Nc2cccc3ncccc23)C(C)(C)C)cc1OC (stereo not given) | 99.9 | 107 | 93.5 (inactive) | 96.8 (inactive) |
